This is a sample that favours compounds with a hit; in the whole collection about 5.7% have one here.
ssDAF12 agonist – S. stercoralis DAF-12 activation, primary screen. HEK293 ssDAF-12/GRIP1 lit1-tk-luc reporter, luminescence; % of 3 µM dafachronic acid response. activation, % at 6.8 µM. actives 1% (n = 370,000). AID 652126;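 active means activation above the mean over all tested compounds plus 3 SD, cut at about 0.9% in these data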
DAX1 inh-1 – inhibits human nuclear receptor DAX1 | AID 504766 | P51843 | inhibition, % at 6.75 µM | actives 0.99% (n = 340,000) | HEK293 Gal4-DAX1 luciferase reporter, luminescence;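 active means inhibition above the mean over all tested compounds plus 3 SD, cut at about 4.2% in these data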;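 further: inhibition shows as a rise in luminescence from relieved DAX1 repression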
Target sequence (P51843 207-470 limits assumed): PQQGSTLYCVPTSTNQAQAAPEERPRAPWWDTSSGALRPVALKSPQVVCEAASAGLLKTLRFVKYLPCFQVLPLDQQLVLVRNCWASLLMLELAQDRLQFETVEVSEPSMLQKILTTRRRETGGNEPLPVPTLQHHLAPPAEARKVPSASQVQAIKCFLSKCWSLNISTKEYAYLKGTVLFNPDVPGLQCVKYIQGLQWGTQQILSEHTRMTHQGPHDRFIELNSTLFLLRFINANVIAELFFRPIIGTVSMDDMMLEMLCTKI
hcDAF12 agonist – activates DAF-12 receptor from parasite H. contortus; HEK293 hcDAF-12 lit1-tk-luc reporter, luminescence; 0% DMSO, 100% Δ7-dafachronic acid; activation, % at 6.8 µM; actives 1.4% (n = 370,000); AID 652067;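 active means activation above the mean of all tested compounds plus 3 SD, cut at about 5.5% in these data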
hgDAF-12 ag – hgDAF-12 agonism, primary luciferase screen; HEK293 GAL4-hgDAF12 UAS-luciferase reporter, agonist luminescence; normalized to butyrate control; activation, % at 6.8 µM; actives 1.8% (n = 370,000);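 active means activation above a cutoff set at the mean of all screened compounds plus 3 SD, cut at about 10% in these data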
DAX1 inh-2 – DAX1 (NR0B1) inhibition, primary screen; HEK293T StAR-luciferase reporter, SF-1/DAX-1 repression relief; inhibition, % at 6.8 µM; actives 1.1% (n = 370,000);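 active means inhibition above the mean over all tested compounds plus 3 SD, cut at about 3.6% in these data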;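 further: higher inhibition means more luminescence from relief of DAX-1 repression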
AHR activator – human AHR activation | P35869 | AHR-responsive luciferase reporter cells, luminescence | activation, % at 5 µM | actives 2.5% (n = 320,000) | AID 2796; in the data active means activation above about 47%
Each line names hits and unclear results; the compound was inactive in the other large screens.

NNC(=O)c1ccccc1OCCOc1ccccc1	ssDAF12 agonist 2.7
OC(COc1ccc(Cl)cc1Cl)Cn1ccnc1 (stereo unspecified)	AHR activator 47
CCOC(=O)c1ccc2nc(C)c(C)nc2c1	hcDAF12 agonist 5.6
Cc1cc(C(=O)C(=O)O)c(C)n1-c1ccc(Cl)c(Cl)c1	ssDAF12 agonist 1.0
O=C(NC(=S)Nc1cccc2ncccc12)c1cccs1	none
O=C(O)C1C2C=CC(C2)C1C(=O)N1CCc2ccccc21 (stereo unspecified)	hcDAF12 agonist 5.6
Cc1cc2c(c(C)c1CCO)C(=O)[C@H](C)C2	DAX1 inh-1 4.7
Cc1ccc(NS(=O)(=O)c2ccc(Br)s2)nc1	ssDAF12 agonist 1.3
COCCN1Cc2cc(C(=O)OC)c3c(c2C1=O)c1ccccc1n3S(=O)(=O)c1ccc(C)cc1	none (no result: DAX1 inh-1, AHR activator)
Cc1cccn2cc(CCNC(=O)c3ccc(Br)o3)nc12	ssDAF12 agonist 1.3, hcDAF12 agonist 6.0
Clc1nc2ccccc2cc1-c1nnn(-c2ccccc2)n1	hcDAF12 agonist 6.4
Cc1ccc2nc(SCc3nc4ccccc4c(=O)[nH]3)[nH]c2c1	hgDAF-12 ag 11.4
CC(OC(=O)Cn1[nH]c(=O)c2ccccc2c1=O)C(=O)Nc1cccc(Cl)c1 (stereo unspecified)	DAX1 inh-1 4.2
Cc1[nH]c2ccccc2c1C(=O)CN1CCC(C)CC1	AHR activator 56.5
COc1ccccc1Nc1cc(C(=O)N2CCc3ccccc3C2)c2ccccc2n1	AHR activator 63.6 (no result: ssDAF12 agonist, DAX1 inh-1, hcDAF12 agonist, hgDAF-12 ag, DAX1 inh-2)
COc1cc(Br)cc(/C=N/NC(=O)Cc2ccc(C(F)(F)F)cc2[N+](=O)[O-])c1O	AHR activator 51
COC(=O)c1ccc(NC(=O)CCN2C(=O)C3CC=CCC3C2=O)cc1 (stereo unspecified)	none
CN(C(=O)c1ccc2c(Cl)c3c(nc2c1)CCC3)c1ccccc1	none
CCCCCC1NC(=O)NC1CCCCCC(=O)O (stereo unspecified)	none
COc1ccccc1C(=O)NC(C)C(c1cccs1)N1CCOCC1 (stereo unspecified)	ssDAF12 agonist 1.7
Fc1ccc(NC(=S)N2CCc3ccccc3C2)c(F)c1	DAX1 inh-1 5.6
Cc1cc(NC(=S)Nc2cccc3ccccc23)n[nH]1	AHR activator 51.9
CC(C)CC(=O)N1CCN(Cc2ccccc2[N+](=O)[O-])CC1	none (no result: DAX1 inh-1)
O=C(NNC(=O)c1cc2ccccc2o1)c1ccc(Cl)cc1	none
Cn1c(=O)cc(SCC(=O)N2CCN(c3ccccn3)CC2)c2ccccc21	AHR activator 64
O=C(/C=C/c1cccc2ccccc12)c1ccncc1	none
CCn1c(-c2ccccc2O)n[nH]c1=S	none
Cc1nc(NC(=O)c2ccc(Br)o2)sc1C	none
Cc1cc(OCC(=O)N(Cc2ccco2)c2c(N)n(Cc3ccccc3)c(=O)[nH]c2=O)ccc1Cl	none
Cc1cccc(Cn2c(N3CCN(C)CC3)nc3c2c(=O)n(C)c(=O)n3C)c1	none
Cc1cccc(NC(=O)/C=C/c2ccc([N+](=O)[O-])s2)c1	none
CC1(C)SC2c3ccccc3C(=O)N2C1C(=O)O (stereo unspecified)	none (no result: AHR activator)
C=CCn1c(NCc2ccccc2)nc2ccccc21	DAX1 inh-1 7.1
CC(C)n1c(=N)c(C(=O)NCCc2ccccc2)cc2c(=O)n3ccccc3nc21	none
Cc1ccc(NC2CCCN(C(=O)CN3C(=O)CSC3=O)C2)cc1C (stereo unspecified)	none
CC1=NN(C(=O)CCc2ccc3c(c2)OCO3)C(O)(C(F)(F)F)C1 (stereo unspecified)	ssDAF12 agonist 9.7
O=C(CSc1nnc(-c2cccs2)o1)c1ccc(F)cc1	none (no result: DAX1 inh-1, AHR activator)
CC1(C(=O)NS(=O)(=O)c2cccc(OC(F)F)c2)CCN1C(=O)Cc1ccccc1 (stereo unspecified)	none (no result: DAX1 inh-1, AHR activator)
O=C(CSc1n[nH]c(Cc2ccccc2)n1)Nc1ccccc1Br	none
Cc1noc(C)c1S(=O)(=O)N(C)C[C@@H]1OCc2cn(nn2)CCCC(=O)N([C@H](C)CO)C[C@H]1C	none (no result: DAX1 inh-1, AHR activator)
CCc1cc(=O)oc2cc(C)cc(OCC(=O)NC(Cc3ccc(Cl)cc3)C(=O)O)c12 (stereo unspecified)	none
CS(=O)(=O)Nc1ccc(C(=O)NCCSCc2ccccc2)cc1	DAX1 inh-1 5.4
CCCCc1nn2c(N)c(/C=C3\C=Nc4ccccc43)c(=O)nc2s1	ssDAF12 agonist 2.7
Cc1cc(NC(=O)Cn2cc([N+](=O)[O-])cn2)no1	DAX1 inh-1 4.7
CCOc1ccc(C(=O)Nc2ncccc2Cl)cc1	hgDAF-12 ag 11.2
Cc1cc(C(=O)N/N=C/c2ccc([N+](=O)[O-])cc2)c(C)o1	hgDAF-12 ag 11.0
Clc1ccc(N2CCN(/N=C/c3cccnc3)CC2)cc1	none
O=C(Nc1ccc(N2C(=O)CC3(CCCCC3)C2=O)c(Cl)c1)c1ccccn1	none (no result: DAX1 inh-1, DAX1 inh-2, AHR activator)
Cc1cccc(NC(=O)NCCN2C(=O)C3C4C=CC(C4)C3C2=O)c1 (stereo unspecified)	hgDAF-12 ag 11
COc1ccccc1CC(=O)NNS(=O)(=O)c1ccc([N+](=O)[O-])cc1	DAX1 inh-1 6.1
C#CCN1C=CC(=O)[C@@H](OC(=O)NCCC)[C@H]1c1ccccc1Br	none (no result: AHR activator)
Cc1nc(/C=C/c2ccccc2)cc(/C=C/c2ccccc2)n1	none
CC(C)c1ccc(NC(=O)C2C3C=CC4(O3)C2C(=O)N(CCCN2CCOCC2)C4C(=O)NC2CCCCC2)cc1 (stereo unspecified)	none
O=[N+]([O-])c1cccc(-c2cnc3ccccc3n2)c1	ssDAF12 agonist 1.0
Cc1c(C(=O)NCc2ccc(F)cc2)sc(=O)n1Cc1ccc(Cl)c(Cl)c1	none (no result: DAX1 inh-1, AHR activator)
Cc1cccc(NC(=O)c2ccc3c(c2)OCCO3)n1	none (no result: ssDAF12 agonist, hcDAF12 agonist, hgDAF-12 ag, DAX1 inh-2)
Cc1cc(C)cc(NC(=S)Nc2cccc3ccccc23)c1	AHR activator 68.8
CCN1CCN(C(=O)c2ccc(Cl)c(S(=O)(=O)N(C)c3ccccc3)c2)CC1	DAX1 inh-1 6.0
CCCc1nn2c(N)c(/C=C3\C=Nc4ccccc43)c(=O)nc2s1	none
COC(=O)C(CC(=O)c1ccc(Cl)cc1)c1ccccc1 (stereo unspecified)	none (no result: AHR activator)
O=C(CCNC(=O)c1ccc(Cl)cc1)NNC(=O)c1ccc(F)cc1	none (no result: AHR activator)
COc1ccc(CNC(=O)CCC(=O)Nc2nnc(C(F)(F)F)s2)cc1	none
O=C1C[C@@H]2CCN3C(=O)CCC[C@@H]([C@H]23)[C@@H]1Cc1ccccc1	DAX1 inh-2 3.9 (no result: AHR activator)
